From the supplement of paper PMC8728848
About 410 targets per protein were measured; listed, in parts, are those with the strongest signals and a random draw of the rest.

Assays:
Test in all cases: glycan array binding signal (z-score within array); higher = stronger binding
[1] = biological target: GlcNAc(b1-3)Gal(b1-4)GlcNAc(b1-6)[GlcNAc(b1-3)Gal(b1-3)]GalNAc; conditions: glycan notation: IUPAC condensed, linker removed; mutation: D224N
Procedure, shortened: (§1)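 From the Consortium for Functional Glycomics database, 3228 arrays were curated, keeping only those whose protein sequence was available. Binding is given as a within-array Z-score averaged across arrays sharing a protein sequence and across linkers. Negative Z-scores can be read as non-binding.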

[2] = biological target: GlcNAc(b1-4)[GlcNAc(b1-6)]GalNAc; conditions: glycan notation: IUPAC condensed, linker removed; mutation: D224N
Procedure, shortened: as §1

[3] = biological target: Kdn(a2-3)Gal(b1-4)[Fuc(a1-3)]GlcNAc; conditions: glycan notation: IUPAC condensed, linker removed; mutation: D224N
Procedure, shortened: as §1

[4] = biological target: Man(a1-2)Man(a1-2)Man(a1-6)[Man(a1-3)]Man; conditions: glycan notation: IUPAC condensed, linker removed; mutation: D224N
Procedure, shortened: as §1

[5] = biological target: Man(a1-3)[Man(a1-6)]Man; conditions: glycan notation: IUPAC condensed, linker removed; mutation: D224N
Procedure, shortened: as §1

[6] = biological target: Man(a1-3)[Man(a1-6)]Man(a1-6)[Man(a1-3)]Man; conditions: glycan notation: IUPAC condensed, linker removed; mutation: D224N
Procedure, shortened: as §1

[7] = biological target: Neu5Ac(a2-3)Gal(b1-4)GlcNAc(b1-3)Gal; conditions: glycan notation: IUPAC condensed, linker removed; mutation: D224N
Procedure, shortened: as §1

[8] = biological target: Neu5Ac(a2-3)Gal(b1-4)GlcNAc(b1-3)Gal(b1-4)[Fuc(a1-3)]GlcNAc; conditions: glycan notation: IUPAC condensed, linker removed; mutation: D224N
Procedure, shortened: as §1

[9] = biological target: Neu5Ac(a2-3)Gal(b1-4)GlcNAc(b1-3)[Neu5Ac(a2-3)Gal(b1-4)GlcNAc(b1-6)]GalNAc; conditions: glycan notation: IUPAC condensed, linker removed; mutation: D224N
Procedure, shortened: as §1

[10] = biological target: Neu5Ac(a2-3)Gal(b1-4)[Fuc(a1-3)]GlcNAc(b1-3)Gal(b1-4)GlcNAc; conditions: glycan notation: IUPAC condensed, linker removed; mutation: D224N
Procedure, shortened: as §1

[11] = biological target: Neu5Ac(a2-3)Gal(b1-4)[Fuc(a1-3)]GlcNAc(b1-6)[Neu5Ac(a2-3)Gal(b1-3)]GalNAc; conditions: glycan notation: IUPAC condensed, linker removed; mutation: D224N
Procedure, shortened: as §1

[12] = biological target: Neu5Ac(a2-3)Gal6S(b1-4)[Fuc(a1-3)]GlcNAc; conditions: glycan notation: IUPAC condensed, linker removed; mutation: D224N
Procedure, shortened: as §1

[13] = biological target: Neu5Ac(a2-6)Gal(b1-4)GlcNAc(b1-2)Man(a1-3)Man(b1-4)GlcNAc(b1-4)GlcNAc; conditions: glycan notation: IUPAC condensed, linker removed; mutation: D224N
Procedure, shortened: as §1

[14] = biological target: Neu5Ac(a2-6)Gal(b1-4)GlcNAc(b1-2)Man(a1-6)[Man(a1-3)]Man(b1-4)GlcNAc(b1-4)GlcNAc; conditions: glycan notation: IUPAC condensed, linker removed; mutation: D224N
Procedure, shortened: as §1

[15] = biological target: Neu5Ac(a2-6)Gal(b1-4)GlcNAc(b1-3)Gal(b1-4)GlcNAc(b1-2)Man(a1-3)[Neu5Ac(a2-6)Gal(b1-4)GlcNAc(b1-3)Gal(b1-4)GlcNAc(b1-2)Man(a1-6)]GalNAc; conditions: glycan notation: IUPAC condensed, linker removed; mutation: D224N
Procedure, shortened: as §1

[16] = biological target: Neu5Ac(a2-6)Gal(b1-4)GlcNAc(b1-3)Gal(b1-4)GlcNAc(b1-3)Gal(b1-4)GlcNAc(b1-2)Man(a1-3)[Neu5Ac(a2-6)Gal(b1-4)GlcNAc(b1-3)Gal(b1-4)GlcNAc(b1-3)Gal(b1-4)GlcNAc(b1-2)Man(a1-6)]GalNAc; conditions: glycan notation: IUPAC condensed, linker removed; mutation: D224N
Procedure, shortened: as §1

[17] = biological target: Neu5Ac(a2-6)Gal(b1-4)GlcNAc(b1-3)GalNAc; conditions: glycan notation: IUPAC condensed, linker removed
Procedure, shortened: as §1

[18] = biological target: Neu5Ac(a2-8)Neu5Ac(a2-3)Gal(b1-4)Glc; conditions: glycan notation: IUPAC condensed, linker removed; mutation: D224N
Procedure, shortened: as §1

[19] = biological target: Neu5Ac(a2-8)Neu5Ac(a2-8)Neu5Ac(a2-3)Gal(b1-4)Glc; conditions: glycan notation: IUPAC condensed, linker removed; mutation: D224N
Procedure, shortened: as §1

[20] = biological target: Neu5Ac(a2-8)Neu5Ac(a2-8)Neu5Ac(a2-3)[GalNAc(b1-4)]Gal(b1-4)Glc; conditions: glycan notation: IUPAC condensed, linker removed; mutation: D224N
Procedure, shortened: as §1

[21] = biological target: Fuc(a1-2)Gal(b1-3)GlcNAc(b1-2)Man(a1-3)[Fuc(a1-2)Gal(b1-3)GlcNAc(b1-2)Man(a1-6)]Man(b1-4)GlcNAc(b1-4)GlcNAc; conditions: glycan notation: IUPAC condensed, linker removed; mutation: R85A
Procedure, shortened: as §1

[22] = biological target: Fuc(a1-2)Gal6S(b1-4)Glc; conditions: glycan notation: IUPAC condensed, linker removed; mutation: R85A
Procedure, shortened: as §1

[23] = biological target: Fuc(a1-2)[Gal(a1-3)]Gal(b1-3)GlcNAc(b1-2)Man(a1-3)[Fuc(a1-2)[Gal(a1-3)]Gal(b1-3)GlcNAc(b1-2)Man(a1-6)]Man(b1-4)GlcNAc(b1-4)GlcNAc; conditions: glycan notation: IUPAC condensed, linker removed; mutation: R85A
Procedure, shortened: as §1

[24] = biological target: Fuc(a1-2)[Gal(a1-3)]Gal(b1-4)GlcNAc; conditions: glycan notation: IUPAC condensed, linker removed; mutation: R85A
Procedure, shortened: as §1

[25] = biological target: Fuc(a1-3)[Gal(b1-4)]Glc6S; conditions: glycan notation: IUPAC condensed, linker removed; mutation: R85A
Procedure, shortened: as §1

[26] = biological target: Fuc(a1-3)[Gal(b1-4)]GlcNAc(b1-3)Gal(b1-3)[Fuc(a1-4)]GlcNAc; conditions: glycan notation: IUPAC condensed, linker removed; mutation: R85A
Procedure, shortened: as §1

[27] = biological target: Gal(a1-3)Gal(b1-4)Glc; conditions: glycan notation: IUPAC condensed, linker removed; mutation: R85A
Procedure, shortened: as §1

[28] = biological target: Gal(a1-4)Gal(b1-4)Glc; conditions: glycan notation: IUPAC condensed, linker removed; mutation: R85A
Procedure, shortened: as §1

[29] = biological target: Gal(b1-3)Gal(b1-4)GlcNAc(b1-2)Man(a1-3)[Gal(b1-3)Gal(b1-4)GlcNAc(b1-2)Man(a1-6)]Man(b1-4)GlcNAc(b1-4)GlcNAc; conditions: glycan notation: IUPAC condensed, linker removed; mutation: R85A
Procedure, shortened: as §1

[30] = biological target: Gal(b1-3)GlcNAc(b1-2)Man(a1-3)[Gal(b1-3)GlcNAc(b1-2)Man(a1-6)]Man(b1-4)GlcNAc(b1-4)GlcNAc; conditions: glycan notation: IUPAC condensed, linker removed; mutation: R85A
Procedure, shortened: as §1

[31] = biological target: Gal(b1-3)GlcNAc(b1-3)Gal(b1-4)GlcNAc(b1-6)[Gal(b1-3)GlcNAc(b1-3)]Gal(b1-4)Glc; conditions: glycan notation: IUPAC condensed, linker removed; mutation: R85A
Procedure, shortened: as §1

[32] = biological target: Gal3S(b1-3)GalNAc; conditions: glycan notation: IUPAC condensed, linker removed; mutation: R85A
Procedure, shortened: as §1

[33] = biological target: Gal3S(b1-3)GlcNAc; conditions: glycan notation: IUPAC condensed, linker removed; mutation: R85A
Procedure, shortened: as §1

[34] = biological target: Gal3S(b1-4)Glc; conditions: glycan notation: IUPAC condensed, linker removed; mutation: R85A
Procedure, shortened: as §1

[35] = biological target: Gal3S(b1-4)Glc6S; conditions: glycan notation: IUPAC condensed, linker removed; mutation: R85A
Procedure, shortened: as §1

[36] = biological target: Gal3S(b1-4)GlcNAc6S; conditions: glycan notation: IUPAC condensed, linker removed; mutation: R85A
Procedure, shortened: as §1

[37] = biological target: Gal4S6S(b1-4)GlcNAc; conditions: glycan notation: IUPAC condensed, linker removed; mutation: R85A
Procedure, shortened: as §1

[38] = biological target: Gal6S(b1-4)Glc6S; conditions: glycan notation: IUPAC condensed, linker removed; mutation: R85A
Procedure, shortened: as §1

[39] = biological target: GlcNAc(b1-2)Man(a1-3)[GlcNAc(b1-2)Man(a1-6)]Man(b1-4)GlcNAc(b1-4)GlcNAc; conditions: glycan notation: IUPAC condensed, linker removed; mutation: R85A
Procedure, shortened: as §1

[40] = biological target: GlcNAc(b1-3)Gal(b1-4)GlcNAc(b1-3)Gal(b1-4)GlcNAc; conditions: glycan notation: IUPAC condensed, linker removed; mutation: R85A
Procedure, shortened: as §1

[41] = biological target: Neu5Ac(a2-3)Gal(b1-4)Glc; conditions: glycan notation: IUPAC condensed, linker removed; mutation: R85A
Procedure, shortened: as §1

[42] = biological target: Neu5Ac(a2-3)GalNAc; conditions: glycan notation: IUPAC condensed, linker removed; mutation: R85A
Procedure, shortened: as §1

[43] = biological target: Neu5Ac(a2-8)Neu5Ac; conditions: glycan notation: IUPAC condensed, linker removed; mutation: R85A
Procedure, shortened: as §1

B1: a L Fucosidase (Thermotoga maritima) (protein)
chain: MASMKPRYKPDWESLREHTVPKWFDKAKFGIFIHWGIYSVPGWATPTGELGKVPMDAWFFQNPYAEWYENSLRIKESPTWEYHVKTYGENFEYEKFADLFTAEKWDPQEWADLFKKAGAKYVIPTTKHHDGFCLWGTKYTDFNSVKRGPKRDLVGDLAKAVREAGLRFGVYYSGGLDWRFTTEPIRYPEDLSYIRPNTYEYADYAYKQVMELVDLYLPDVLWNNMGWPEKGKEDLKYLFAYYYNKHPEGSVNDRWGVPHWDFKTAEYHVNYPGDLPGYKWEFTRGIGLSFGYNRNEGPEHMLSVEQLVYTLVDVVSKGGNLLLNVGPKGDGTIPDLQKERLLGLGEWLRKYGDAIYGTSVWERCCAKTEDGTEIRFTRKCNRIFVIFLGIPTGEKIVIEDLNLSAGTVRHFLTGERLSFKNVGKNLEITVPKKLLETDSITLVLEAVEE
- glycan array binding signal (z-score) [1]: 1.65
- glycan array binding signal (z-score) [2]: -0.289
- glycan array binding signal (z-score) [3]: 0.051
- glycan array binding signal (z-score) [4]: -0.125
- glycan array binding signal (z-score) [5]: 0.332
- glycan array binding signal (z-score) [6]: 0.223
- glycan array binding signal (z-score) [7]: -0.187
- glycan array binding signal (z-score) [8]: 1.75
- glycan array binding signal (z-score) [9]: 0.483
- glycan array binding signal (z-score) [10]: 1.9
- glycan array binding signal (z-score) [11]: 2.83
- glycan array binding signal (z-score) [12]: -0.732
- glycan array binding signal (z-score) [13]: 1.99
- glycan array binding signal (z-score) [14]: 0.081
- glycan array binding signal (z-score) [15]: 2.02
- glycan array binding signal (z-score) [16]: 10.5
- glycan array binding signal (z-score) ([17]; mutation: D224N): 1.83
- glycan array binding signal (z-score) [18]: -0.893
- glycan array binding signal (z-score) [19]: 0.654
- glycan array binding signal (z-score) [20]: 0.362

B2: rAAL (Agrocybe aegerita), Q6WY08 (protein)
chain: MQGVNIYNISAGTSVDLAAPVTTGDIVTFFSSALNLNAGAGNPNNTTLNLFAENGAYLLHIAFRLQENVIIFNSRQPDGPWLVEQAVSDVANQFAGIDGKAMVTVFDHGDKYQVVINEKTVIQYTKQISGLTLSLSYNATEETSIFSTVVEAVTYTGLALEHHHHHH
- glycan array binding signal (z-score) [21]: -0.123
- glycan array binding signal (z-score) [22]: -0.131
- glycan array binding signal (z-score) [23]: -0.093
- glycan array binding signal (z-score) [24]: -0.127
- glycan array binding signal (z-score) [25]: -0.13
- glycan array binding signal (z-score) [26]: -0.132
- glycan array binding signal (z-score) [27]: 1.02
- glycan array binding signal (z-score) [28]: -0.133
- glycan array binding signal (z-score) [29]: 9.2
- glycan array binding signal (z-score) [30]: -0.072
- glycan array binding signal (z-score) [31]: 0.051
- glycan array binding signal (z-score) [32]: 14.6
- glycan array binding signal (z-score) [33]: 3.42
- glycan array binding signal (z-score) [34]: 3.77
- glycan array binding signal (z-score) [35]: 4.38
- glycan array binding signal (z-score) [36]: 0.209
- glycan array binding signal (z-score) [37]: -0.136
- glycan array binding signal (z-score) [38]: -0.121
- glycan array binding signal (z-score) [39]: -0.127
- glycan array binding signal (z-score) [40]: -0.136
- glycan array binding signal (z-score) [41]: 0.216
- glycan array binding signal (z-score) [42]: -0.131
- glycan array binding signal (z-score) ([17]; mutation: R85A): 1.17
- glycan array binding signal (z-score) [43]: -0.125
